High-throughput results deposited in PubChem BioAssay by National Center for Advancing Translational Sciences (NCATS).
Only some compounds are listed: those with a hit (about 21% of all), similar ones and a draw of the others.
NS1 inh: inhibitors of influenza NS1 protein function. Potency, µM (titrated, usually from 46.1 µM), for inactives: at the top dose activity, positive = more growth. 270,000 compounds, 0.4% hits; calls by dose curve; further: potency means the concentration at half of the fitted maximal effect; actives are rising curves; nearly all actives have a fitted effect of over 50% in size
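Compounds were scored for reversing the slow growth caused by influenza A NS1 in S. cerevisiae, measured by optical density at 600 nm. Assay medium contained 2% galactose at pH 6.0; NS1-free yeast of the same strain were the positive control.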
CHX counter: counter-screen hit for Shiga toxin inhibitors, cycloheximide. cell reporter, cycloheximide protein synthesis inhibition counterscreen. max response, %. 300,000 compounds, 12% hits. AID 2314; in the data active means max response mostly above about 13%, no sharp cut-off; inactive means mostly below about 14%; further: read at 38.3 µM for the half of the compounds with a filed dose; 0% is about no effect
Pf growth 96h: inhibits malaria parasite growth, 96 h; P. falciparum luciferase reporter growth, 96 h; Potency, µM (series often up to 28.7 µM), for inactives: at the top dose activity change, negative = inhibition, usual class: inhibitors; 320,000 compounds, 6.9% hits; further: potency means the concentration at half of the fitted maximal effect; on the % scale 0 is the no-effect control and ±100 the full control effect
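P. falciparum expressing integrated firefly luciferase, in erythrocytes at 2% hematocrit, 0.05% parasitemia, incubated with compounds 96 h at 37 C, 5% CO2. Growth inhibition read as loss of luminescence; two-generation exposure targets delayed-death apicoplast inhibitors.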
Shiga inhibitor: blocks Shiga toxin action in Vero cells. AID 2315. Vero cells, Shiga toxin protein synthesis inhibition reporter. 290,000 compounds, 9.2% hits. inhibition, % at 38.7 µM; in the data active means inhibition mostly above about 28%, no sharp cut-off; inactive means mostly below about 43%; further: 0% is about no effect
Pf growth 48h: inhibits P. falciparum growth in the first generation, 48 h; P. falciparum luciferase growth in erythrocytes, 48 h; 310,000 compounds, 5.9% hits; AID 504832; Potency, µM (top dose mostly 28.7 µM), inactives show top-dose activity change, negative = inhibition, most hits filed as inhibitors; further: potency means the concentration at half of the fitted maximal effect; on the % scale 0 is the no-effect control and ±100 the full control effect
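Growth was read as firefly luciferase luminescence after a 48 h, 37 C, 5% CO2 exposure of compounds to reporter-bearing P. falciparum cultures (0.1% parasitemia, 2% hematocrit final) in Albumax-supplemented RPMI 1640.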
SARS PLP yeast: SARS-CoV PLP inhibition in yeast. AID 485353. 330,000 compounds, 0.19% hits. S. cerevisiae expressing SARS-CoV PLpro, growth rescue. Potency, µM (doses to about 32.9 µM), for inactives: top-dose activity, positive = growth rescue, actives largely listed as activators; calls by dose curve; further: potency means the concentration at half of the fitted maximal effect; 0% is about no effect; nearly all actives have a fitted effect of over 55% in size
The depositor's hits bear a star; ? = inconclusive; · = not tested or not shown; + = active, no number. Unless noted, the call rests on the fitted dose curve; in most records, active means well fitted inhibition curve with a large enough effect; inconclusive means small, poorly fitted or top-dose-only effect, or another doubt; inactive means no such curve, though single readings can be large or run the other way.

SMILES	NS1 inh	CHX counter	Pf growth 96h	Shiga inhibitor	Pf growth 48h	SARS PLP yeast
COc1ccc(-c2ccc(-c3nnc(-c4ccncc4)o3)cc2)cc1	-60%	-3	?	-5	·	-1%
Cn1c(SCC(=O)c2ccccc2)nnc1-c1cccnc1	-6%	54*	14%	67*	?	-5%
COC(=O)C1CCN(c2cc(=O)n(-c3ccc(OC)cc3)c(=O)[nH]2)CC1	5%	-2	-4%	-6	11%	1%
CC(=O)N1N=C(c2ccc(C)cc2)CC1c1ccc2c(c1)OCO2 (stereo unspecified)	-6%	45*	42%	52*	33%	-2%
COc1ccc(C(=O)N/N=C(/C)c2cccc(NC(=O)c3ccncc3)c2)cc1OC	9%	3	?	2	-2%	-1%
CCN1C(=O)[C@H]2[C@H]3CN=C(SCc4ccc(C)cc4)N3[C@@](CC)(C(=O)OC)[C@H]2C1=O	·	·	·	·	·	-15%
CN(C)c1ccc(C(=O)c2ccccc2)cc1	-45%	26*	133%	41	·	-12%
Cc1cc(NC(=O)COC(=O)C2=NN(c3ccccc3)C(=O)CC2)c([N+](=O)[O-])cc1C	·	·	·	·	·	-6%
O=C(CCCc1ccccc1)NCCCc1ccccc1	-43%	-2	-11%	-3	7%	2%
Cc1cccc(OC2CCN(Cc3c(C(=O)N4CCCC4)nc4ccccn34)CC2)c1	0%	-6	?	-3	-14%	0%
CC(C)(C)OC(=O)N1CCC(CNC(=O)c2cccs2)CC1	-5%	-2	-7%	2	-5%	1%
Cc1cc(N/C=C/C(=O)c2cccc3ccccc23)no1	-53%	11	·	27	16%	-7%
Cc1ccc(C)c(CNC(=O)Nc2ccccc2)c1	1%	30*	136%	74*	117%	·
CCN1C(=O)/C(=C2/Sc3ccccc3N2CC)SC1=S	-2%	-2	?	·	8%	-4%
CCO[C@H]1OC(C(=O)N2CCN(Cc3ccccc3)CC2)=C[C@@H](c2ccc(C(F)(F)F)cc2)[C@@H]1CCCO	1%	1	1.5µM*	-2	?	1%
COc1cccc(CNC(=O)C2CCN(S(=O)(=O)c3ccc4c(c3)OCCO4)CC2)c1	-3%	-2	?	-26	1%	7%
CC(=O)Nc1cc(C(F)(F)F)ccc1N1CCOCC1	21%	-3	·	9	11%	·
N=c1c(C(=O)NCc2ccc(F)cc2)cc2c(=O)n3ccccc3nc2n1Cc1cccnc1	9%	-5	5.9µM*	-5	·	-5%
O=C(Nc1ccccc1Cl)c1ccc2nc(N3CCOCC3)sc2c1	5%	11*	?	19	26%	-1%
COC(CNC(=S)Nc1ccc([N+](=O)[O-])cc1)OC	9%	14*	7%	+	54%	19%
O=C(Nc1ccc2c(c1)oc1ccccc12)N1CCOCC1	-145%	52*	54%	84*	·	-15%
Cc1cc(C)c(NC(=O)CSc2nnc(CNC(=O)c3ccco3)o2)c(C)c1	-1%	-3	9.3µM*	-6	-20%	1%
COc1cc(NC(=O)C2CC(c3c(F)cccc3Cl)=NO2)cc(OC)c1OC (stereo unspecified)	-20%	-3	16%	-7	9%	-3%
COc1cc(C(C)=O)ccc1OCC(=O)N1CCc2ccccc2C1	8%	-3	?	-3	-22%	9%
CCOC(=O)Nc1ccc2c(CN(C)Cc3ccc(F)cc3)cc(=O)oc2c1	-2%	1	16%	32	7%	-2%
SMILES	NS1 inh	CHX counter	Pf growth 96h	Shiga inhibitor	Pf growth 48h	SARS PLP yeast
CC(=O)c1cccc(NC(=O)N2CCCC2C(=O)Nc2ccccc2C)c1 (stereo unspecified)	-5%	-2	?	-3	8%	1%
CCN(c1ccccc1)S(=O)(=O)c1ccc(C(=O)Nc2nnc(C3CC3)o2)cc1	·	-3	?	-15	9.3µM*	-1%
Cc1cc(C)cc(NC(=O)CS(=O)(=O)c2ccccc2)c1	-8%	-2	-24%	21	-3%	13%
C=CCNc1nc2c3ccccc3n(C(C)=O)c2s1	-260%	24	?	129*	?	-19%
CC1CCN(c2ccccc2NC(=S)NC(=O)c2ccc(-c3cccc([N+](=O)[O-])c3)o2)CC1	1%	0	?	-20	?	10%
COc1ccccc1CN1CCC(CNS(=O)(=O)c2cc(-c3cc(C)no3)ccc2C)CC1	4%	1	-37%	-1	4.7µM*	1%
O=C(Nc1cccc(-c2nc3ccccc3s2)c1)c1cc(=O)c2ccccc2o1	3%	14	90%	31*	66%	-6%
OCC1CCCN1C(=S)Nc1ccccc1 (stereo unspecified)	11%	4	?	13	30%	0%
O=C1CC(=O)CC(c2ccccc2)C1	·	1	0%	-16	13%	-6%
CCn1c(SCC(=O)c2ccccc2)nnc1-c1cnccn1	9%	52*	7%	107*	61%	-3%
CCOc1ccc(/C=N/NC(=O)c2ccccc2C)cc1CN1CC2CC(C1)c1cccc(=O)n1C2 (stereo unspecified)	·	·	?	·	3.7µM*	1%
O=C(COC(=O)Cn1cnc2ccccc2c1=O)Nc1ccccc1Sc1ccc(Cl)cc1	-12%	0	12%	-8	-1%	-13%
O=C(NCC1CCCO1)c1cccc(S(=O)(=O)Nc2ccc(SC(F)F)cc2)c1 (stereo unspecified)	·	·	-13%	·	-18%	1%
N#CCC(=O)NCCCc1ccccc1	-6%	-2	-16%	9	10%	5%
COc1cccc(N2CCN(C(=O)c3ccc4nc(N5CCC(C)CC5)sc4c3)CC2)c1	14%	64*	1%	117*	-16%	0%
N#CCC(=O)Nc1ccc(C(=O)NCC2(N3CCOCC3)CCCCC2)cc1	·	·	10µM*	·	12µM*	-2%
CC1CN(C(=O)CCNC(=O)c2ccc(Br)cc2)CC(C)O1 (stereo unspecified)	·	·	0%	·	0%	6%
Cc1cccc(NC(=O)c2ccc3nc(N4CCOCC4)sc3c2)c1C	10%	10	?	16*	?	8%
O=C(Cn1cccn1)N1CCCC(N2CCN(c3ccccc3F)CC2)C1 (stereo unspecified)	4%	-3	3.7µM*	-2	27%	4%
CCc1ccccc1NC(=S)N(CCCN(C)C)Cc1cc2cc3c(cc2[nH]c1=O)OCO3	-1%	1	?	-15	?	0%
Cc1ccccc1/C=N/Nc1ccc(Cl)nn1	·	11	3%	30	6%	-7%
